A selection: hits, their analogues and other compounds. The true share with any hit is near 1.7%.
HEK293 tox = cytotoxicity counter-screen for GLP-1 receptor inverse agonists; HEK293 cAMP-luciferase reporter cells, luminescence, 24 h; Potency, µM (series often up to 38.3 µM), for the others: top-dose activity change, negative = inhibition, most hits filed as inhibitors; 410,000 compounds, 0.13% hits;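 also: loss of luciferase light is scored as toxicity; % is scaled to controls: 0 for no effect and ±100 for the full control effect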
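Quantitative HTS format, 1536 wells, 200 cells/uL seeded. Compounds: 23 nL, 24 h, 37 °C. Detection: luciferase reagent, luminescence at 12 min RT; decreased signal taken as cytotoxic.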
GLP1R ag = agonists of human GLP-1 receptor. HEK293 GLP-1R CRE-luciferase, luminescence, 4-6 h; cells express a hypersensitive GLP-1R form. Potency, µM (top dose mostly 45.6 µM), without a hit: top-dose activation, actives largely listed as activators. 380,000 compounds, 0.007% hits. AID 624172; also: % of control where 0% means no effect
GLP-1R inv ag = acts as inverse agonist at human GLP-1 receptor | 410,000 compounds, 1.6% hits | P43220 | HEK293 GLP-1R CRE-luciferase, luminescence, 24 h; GLP-1R form is constitutively active | Potency, µM (highest dose often 38.3 µM), inactives show at the top dose activity change, negative = inhibition, actives largely listed as inhibitors | AID 624417; also: % is scaled to controls: 0 for no effect and ±100 for the full control effect; nearly all actives have a fitted effect of over 55% in size
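Seeding at 200 cells/uL, 12 h culture, 24 hr compound treatment, then luciferase reagent and a luminescence read; cells are HEK293 stably expressing a constitutively active GLP-1R plus cAMP-responsive luciferase.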
PTHR1 ag = agonists of human PTHR1 parathyroid hormone receptor; Q03431; HEK293 GP2 PTHR1 cells, GloSensor cAMP luminescence, 1 h; Potency, µM (titrated, usually from 115 µM), without a hit: top-dose activation, most hits filed as activators; 410,000 compounds, 0.075% hits; AID 743266; also: nearly all actives have a fitted effect of over 55% in size
Target sequence (Q03431 whole entry, looked up): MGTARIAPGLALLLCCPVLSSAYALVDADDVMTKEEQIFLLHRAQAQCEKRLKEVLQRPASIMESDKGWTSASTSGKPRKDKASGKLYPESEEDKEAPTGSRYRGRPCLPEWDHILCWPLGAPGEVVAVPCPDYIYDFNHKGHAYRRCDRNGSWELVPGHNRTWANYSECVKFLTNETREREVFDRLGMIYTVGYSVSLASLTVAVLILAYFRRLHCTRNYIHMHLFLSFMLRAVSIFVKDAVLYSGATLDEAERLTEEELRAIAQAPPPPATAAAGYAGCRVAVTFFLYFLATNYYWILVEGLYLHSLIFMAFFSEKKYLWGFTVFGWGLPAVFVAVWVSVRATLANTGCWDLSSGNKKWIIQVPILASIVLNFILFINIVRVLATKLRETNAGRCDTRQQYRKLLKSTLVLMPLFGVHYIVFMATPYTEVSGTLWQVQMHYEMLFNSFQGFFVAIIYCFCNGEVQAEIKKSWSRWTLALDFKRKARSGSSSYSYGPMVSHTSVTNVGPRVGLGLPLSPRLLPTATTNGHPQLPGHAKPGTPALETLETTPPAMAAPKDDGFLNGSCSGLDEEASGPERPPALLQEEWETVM
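HEK-293-derived GP2 cells expressing PTHR1 and a GloSensor cAMP reporter, 3,000/well, plated overnight, given luciferin plus IBMX (each 0.5 mM as added) for 1 h at 37 °C, then compound for 1 h at 37 °C. Luminescence was read after 15 min at room temperature.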
An asterisk follows results filed as active; i = inactive; ? = inconclusive; . = not tested or not shown; [ ] = another dose, or the depositor's remark. Calls follow the shape of the dose curve; as a rule, active = well fitted curve in the direction sought with a large enough effect; inconclusive = small, poorly fitted or top-dose-only effect, or another doubt; inactive = no such curve, though single readings can be large; an effect the other way counts as inactive or inconclusive. Potency is read from the fitted curve at half-maximal effect.

SMILES	HEK293 tox	GLP1R ag	GLP-1R inv ag	PTHR1 ag
CCOc1cc(N2CCOCC2)c(OCC)cc1NC(=O)CC12CC3CC(CC(C3)C1)C2	-13%	9%	1µM*	-7%[57.5 µM]
O=C(Nc1ccccc1)N(Cc1cccs1)c1ccc(F)cc1	-28%	.	?	i
CN(C)S(=O)(=O)c1ccc(NC(=O)N2CCN(c3cccc(C(F)(F)F)c3)CC2)cc1	-6%	-14%	3.5µM*	-39%
Cc1ccc(S(=O)(=O)N2CCN(CC(=O)Nc3ccc(N4CCOCC4)cc3)CC2)cc1C	-2%	-1%	0%	-1%
O=C(CN1C(=O)C2(SCC(=O)N2c2cccc(F)c2)c2ccccc21)NCc1ccccc1Cl (centres undefined)	-15%	-1%	8.9µM*	-26%
CC(C)NS(=O)(=O)c1ccc(Oc2ncc(C(F)(F)F)cc2Cl)cc1	-10%	8%	?	-35%
COc1ccc(-c2cc(C)no2)cc1S(=O)(=O)N1CCCN(Cc2ccc(F)cc2)C1	4%	-1%	7.1µM*	-3%
CC(C)(C)NCC(=Cc1ccccc1)C(=O)c1ccccc1	5µM*	-28%	?	-39%
CCOc1cc(C(=O)Nc2ccc3nc(Nc4cccc(Cl)c4)cc(C)c3c2)cc(OCC)c1OCC	-11%	-1%	5.6µM*	-10%
Cc1ccccc1Cn1cc(CCC(=O)NCc2cccc(Br)c2)c2ccccc21	3%	.	?	13%
Cc1onc(-c2ccccc2)c1C(=O)N[C@@H]1C(=O)N2[C@@H](C(=O)O)C(C)(C)S[C@@H]12	.	-1%	.	.
CN(C)CCCNc1cc(-c2ccccc2)nc2cc(-c3cccc(F)c3)nn12	?	-3%	3.5µM*	2%
CCOC(=O)c1cc(-c2ccccc2)n(-c2cccc(C(=O)Nc3cccc(C(C)=O)c3)c2)c1C	-26%	.	5.6µM*	-40%
OCCCn1c(C2CCCN2c2nc(-c3ccc(F)cc3)cs2)nc2cc(Cl)c(Cl)cc21 (centres undefined)	-3%	11%	?	-5%
CCc1ccc(NC(=O)CCn2c(-c3ccc(OC)cc3)cc(C(C)=O)c2C)cc1	-19%	.	-9%	-18%
COc1ccc(Cl)cc1NC(=O)CN(C)C1CCCCC1	14%	11%	?	i
C[C@H](CO)N1C[C@H](C)[C@@H](CN(C)C(=O)Nc2ccc(C(F)(F)F)cc2)Oc2c(NC(=O)Nc3ccc(C(F)(F)F)cc3)cccc2C1=O	?	-11%	11µM*	-20%
CCOC(=O)N1CCC(NC(=S)Nc2ccc3nc(N4CCN(CC)CC4)cc(C)c3c2)CC1	?	18%	8.9µM*	i
N/C(=N\OC(=O)c1cccc(Br)c1)c1ccccn1	-12%	0%	6.3µM*	-29%
O=C(c1ccc(Cl)c(Cl)c1)N(Cc1ccco1)c1ccc(O)cc1	-3%	2%	11µM*	-32%[57.5 µM]
CCc1nc2c(cnn2-c2ccc(Cl)cc2)c(=O)n1-c1ccc(OC)cc1	-8%	3%	11µM*	-11%[57.5 µM]
Cc1cccc(C)c1OCc1cc(C(=O)N(Cc2c(C)nn(C)c2C)C2CC2)no1	-12%	4%	7.9µM*	-30%
COc1cc(C)cc2oc(=O)c(CC(=O)N3CCN(C(=O)C4COc5ccccc5O4)CC3)c(C)c12 (centres undefined)	-16%	-6%	10µM*	-16%
Cc1ccccc1CN(C)C(=O)COC(=O)c1ccc2[nH]c(C)c(C)c2c1	-29%	2%	8.9µM*	0%
Cc1ccc(N2C(=O)CC(N(CCc3ccccc3)C(=S)Nc3ccc(N(C)C)cc3)C2=O)cc1 (centres undefined)	-31%	0%	4µM*	i
SMILES	HEK293 tox	GLP1R ag	GLP-1R inv ag	PTHR1 ag
Cc1ccc(CNC(=O)c2nn(C)c3c2CSc2ccc(C)cc2-3)cc1	0%	.	?	-15%
CCn1c(SCc2ccc(F)cc2Cl)nc(=O)c2c(C(=O)OC)cc(C3CC3)nc21	-20%	.	?	-66%
COC(=O)c1c(NC(=O)CSc2nc3ccccc3c(=O)n2Cc2ccco2)sc(C)c1C	6%	2%	16%	-21%
COc1ccc(-c2cc(C3CCN(Cc4cccc(C(F)(F)F)c4)CC3)[nH]n2)cc1	?	5%	5µM*	-91%
CC(C)(C)C(=O)NC(Nc1cccc2cccnc12)C(Cl)(Cl)Cl (centres undefined)	48%	-9%	5µM*	i
COc1ccc(C)cc1NC(=O)CCCN1C(=O)C(c2ccccc2)Oc2cccnc21 (centres undefined)	0%	29%	10µM*	-25%
CCCC(=O)O[C@]1(C(=O)COC(=O)CC)[C@@H](C)C[C@H]2[C@@H]3CCC4=CC(=O)C=C[C@@]4(C)[C@@]3(F)[C@H](O)C[C@@]21C	.	-4%	.	.
Cc1cccc(CCNC(=O)c2sc3nc4n(c(=O)c3c2C)CCCC4)c1	-16%	.	-4%	i
Cc1cc(C)c2c(c1)c(C)cc1nnc(SCC(=O)c3ccccc3)n12	0%	.	1%	-8%
COc1ccc(S(=O)(=O)N2CC3CCCN3c3cc(C(F)(F)F)ccc32)cc1 (centres undefined)	19%	-3%	10µM*	i
COc1ccc(CCNc2oc(COc3ccccc3)nc2C#N)cc1	-3%	3%	?	-9%
Cc1cccc(C(=O)NCC(c2ccco2)N2CCc3ccccc32)c1 (centres undefined)	-8%	16%	?	-22%
C=CCN(Cc1cc(OC)ccc1OC)C(=O)c1cc2ccc(OC)cc2[nH]1	-4%	11%	11µM*	-19%
Cc1cc(C)c(C)c(S(=O)(=O)N2CCC(C(=O)N3CCCC3)CC2)c1C	3%	-8%	-17%	23%
O=C(Nc1ccc(F)cc1F)Nc1csc2ccccc12	3%	-18%	10µM*	-21%
O=C(CN1C(=O)C2(SCC(=O)N2c2ccccc2)c2ccccc21)NCc1ccccc1Cl (centres undefined)	-12%	-4%	-9%	i
Oc1c(CN2CCc3ccccc3C2)cc(Cl)c2cccnc12	?	-2%	?	22µM*
COc1ccc(CCNC(=O)c2cccc(S(=O)(=O)N3CCCCC3)c2)cc1	-16%	2%	?	-29%
Cc1ccccc1OCC(=O)Nc1ccc(S(=O)(=O)N(Cc2ccccc2)c2ccccc2)cc1	9%	.	-2%	i
Cc1ccc(S(=O)(=O)NCCc2cn3ccsc3n2)cc1	1%	.	7%	-24%
COc1cc(C2NC(=O)c3ccccc3O2)cc(OC)c1OC (centres undefined)	4%	-4%	0%	-16%
Cc1ccnc(NC(=O)c2cc3ccccc3o2)c1	6%	-22%	5.6µM*	-12%
